Reference: PubChem BioAssay (Tox21)
Results filed as inconclusive are left out. Where a call stands in place of a potency, no number is given. Calls of active or inactive are those of the source. Calls follow the shape of the full dose curve.

Target: Beta-2 adrenergic receptor (Homo sapiens) (UniProt P07550)
Assay: Adrenergic beta2 receptor (ADRB2) small molecule agonists, cell-based qHTS assay (AID 1963593)
Procedure, shortened: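 CHO cells stably over-expressing ADRB2 were plated overnight at 37C, then dosed with compounds plus a stimulation mix containing 100uM IBMX and 25uM Ro-20-1724 for 0.5hr at room temperature. cAMP was measured by HTRF competition, 1hr.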
Potency is read from the fitted curve at half-maximal effect.

Chain of Beta-2 adrenergic receptor (Homo sapiens) (P07550 whole entry, looked up): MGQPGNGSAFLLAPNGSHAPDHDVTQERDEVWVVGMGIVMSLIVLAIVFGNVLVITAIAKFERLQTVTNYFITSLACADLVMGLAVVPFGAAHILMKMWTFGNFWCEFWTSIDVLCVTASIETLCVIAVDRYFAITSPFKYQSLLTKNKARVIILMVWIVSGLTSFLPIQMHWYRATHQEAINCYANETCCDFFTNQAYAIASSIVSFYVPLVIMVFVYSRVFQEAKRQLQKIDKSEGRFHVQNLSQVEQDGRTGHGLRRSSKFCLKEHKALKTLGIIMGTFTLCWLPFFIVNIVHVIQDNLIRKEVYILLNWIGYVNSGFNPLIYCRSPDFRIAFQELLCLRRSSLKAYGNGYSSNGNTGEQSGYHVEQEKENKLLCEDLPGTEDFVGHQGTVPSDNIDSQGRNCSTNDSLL

SMILES | Potency
C=CCOCC1CO1 (stereo not given) | inactive
N#CN=C(N)N | inactive
CC(C)c1cccc(C(C)C)c1O | inactive
O=P1(N(CCCl)CCCl)NCCCO1 (stereo not given) | inactive
NNC(=S)NN | inactive
O=C(O)CCCc1ccc(N(CCCl)CCCl)cc1 | inactive
C=CC(N)=O | inactive
O=S(=O)(c1ccccc1)c1ccccc1 | inactive
Cc1ccc(N=CN(C)C=Nc2ccc(C)cc2C)c(C)c1 | inactive
O=S(=O)(c1ccc(O)cc1)c1ccc(O)cc1 | inactive
CC(C)(C)OOC(=O)c1ccccc1 | inactive
COc1ccc(C(CN(C)C)C2(O)CCCCC2)cc1 (stereo not given) | inactive
O=[N+]([O-])c1cc([As](=O)(O)O)ccc1O | inactive
CCC(C)(C)c1ccc(O)cc1 | inactive
C=C1CC[C@@]2(O)[C@H]3Cc4ccc(O)c5c4[C@@]2(CCN3CC2CC2)[C@H]1O5 | inactive
CC(=NC#N)N(C)Cc1ccc(Cl)nc1 | inactive
CC(C)(C)OOC(C)(C)C | inactive
CCN(N=O)C(N)=O | inactive
Nc1ccccc1C(=O)OCC(O)CO (stereo not given) | inactive
N#Cc1cc(Br)c(O)c(Br)c1 | inactive
O=[N+]([O-])c1ccc(Oc2ccc(Cl)cc2Cl)cc1 | inactive
C#CCOC(=O)/C=C(C)/C=C/CC(C)CCCC(C)C (stereo not given) | inactive

SMILES | Potency
CCC(CC)Nc1c([N+](=O)[O-])cc(C)c(C)c1[N+](=O)[O-] | inactive
O=C(O)C(F)(F)C(F)(F)C(F)(F)C(F)(F)C(F)(F)C(F)(F)C(F)(F)F | inactive
BrCCBr | inactive
Sc1ccccc1Cl | inactive
COc1ccc2c3c1O[C@H]1[C@H](O)CC[C@H]4[C@@H](C2)N(C)CC[C@@]341 | inactive
CCCC[n+]1cccc(C)c1 | inactive
N#Cc1nn(-c2c(Cl)cc(C(F)(F)F)cc2Cl)c(N)c1S(=O)C(F)(F)F (stereo not given) | inactive
CCNc1nc(Cl)nc(NC(C)C)n1 | inactive
Nn1cnnc1 | inactive
O=C(O)c1nn(Cc2ccc(Cl)cc2Cl)c2ccccc12 | inactive
CNC(=O)Oc1ccccc1C1OCCO1 | inactive
[O-][Cl+2]([O-])O | inactive
Cc1cc(Cl)ccc1OCCCC(=O)O | inactive
O=C(O)CC[N+](=O)[O-] | inactive
N#CCCCCC#N | inactive
CCCC(C)(COC(N)=O)COC(=O)NC(C)C (stereo not given) | inactive
Nc1ccc(Br)cc1 | inactive
CCCCCCCCCCCCCl | inactive
[N-]=[N+]=[N-] | inactive
C=CCc1ccc2c(c1)OCO2 | inactive
ClCc1cccnc1 | inactive
c1ccc(N=Nc2ccccc2)cc1 | inactive

SMILES | Potency
Nc1nc(N)nc(Cl)n1 | inactive
O=C(O)C(Cl)(Cl)Cl | inactive
O=C(O)C(Br)Br | inactive
C1CC2OC2CC1C1CO1 (stereo not given) | inactive
C=CCN=C=S | inactive
CC(C)(C#N)N=NC(C)(C)C#N | inactive
OCCCl | inactive
N[C@@H](Cc1ccc(N(CCCl)CCCl)cc1)C(=O)O | inactive
c1ccc2c(c1)Oc1ccccc1O2 | inactive
NNC(N)=S | inactive
Cc1cc(Cl)ccc1OCC(=O)O | inactive
ClCCOCCCl | inactive
O=c1[nH]c(=O)[nH]c(=O)[nH]1 | inactive
O=C1c2ccccc2C(=O)N1SC(Cl)(Cl)Cl | 21.7 µM (active)
CCOP(=S)(OCC)OP(=S)(OCC)OCC | inactive
COP(=S)(OC)Oc1ccc(S(=O)(=O)N(C)C)cc1 | inactive
ClC1C(Cl)C(Cl)C(Cl)C(Cl)C1Cl (stereo not given) | inactive
CNC(=O)Oc1c(C(C)(C)C)cc(C)cc1C(C)(C)C | inactive
CCCOC(=O)c1ccccc1C(=O)OCCC | inactive
C[C@H]1C(=O)O[C@@H]2CCN3CC=C(COC(=O)[C@](C)(O)[C@]1(C)O)[C@H]23 | inactive
C=CCN1CC[C@]23CCCC[C@H]2[C@H]1Cc1ccc(O)cc13 | inactive
